The values that follow come from PubChem BioAssay.

Assay [1] can be described thus: resazurin metabolic signal in HepG2 cells – cell-based, resazurin fluorescence, 24 h, PK04 Diversity Set, profiling panel (AID 1172). Note: test concentration not given here. The note with it: HepG2 viability, higher = more signal.
Assay [2] in a line: budding yeast growth changes without added modifier – OD600, strain BY4716, 24 h, basal condition, primary screen (AID 1173). The note with it: S. cerevisiae BY4716 growth, OD600, 24 h; higher = more signal, called active from +8 up or from −8 down.
The nature of assay [3]: viability profiling in MM1S myeloma cells – cell-based, resazurin fluorescence, basal, 24 h, PK04 Diversity Set, profiling panel (AID 1174).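 Note: MM1S multiple myeloma cell line; test concentration not given here.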 The note with it: higher = more signal, called active from +8 up or from −8 down.
Assay [4] deals with Dihydroorotate dehydrogenase (quinone), mitochondrial (Plasmodium falciparum (isolate 3D7)) (UniProt Q08210). In words: inhibition of P. falciparum DHODH – biochemical, C-terminal His tag, absorbance 600 nm, primary screen (AID 1175).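 Note: recombinant parasite enzyme with a five histidine tag at its C terminus; test concentration not given here.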 The note with it: PfDHODH enzyme, DCIP absorbance 600 nm; higher = more signal, called active from +8 up or from −8 down.
Assay [5] is described as follows: inhibition of PAO1 biofilm formation – strain PAO1, LB-PBS medium, absorbance 600 nm, primary screen (AID 1176). Note: test concentration not given here. The note with it: P. aeruginosa PAO1 growth/biofilm, A600, 12 h; higher = more signal.
Assay [6] is described as follows: growth modulation of vineyard yeast isolate – strain RM11-1a, OD600, basal, 24 h, primary screen (AID 1177).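 Note: cultures grown under basal conditions with no added stressor; test concentration not given here.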 The settings on record: S. cerevisiae RM11-1a growth, OD600, 24 h; higher = more signal, called active from +8 up or from −8 down.
The nature of assay [7]: growth of efflux-deficient E. coli DRC39 – strain DRC39, OD650, 24 h, E. coli filamentation inducers, primary screen (AID 1178).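 Note: growth measured as culture turbidity by optical density at 650 nm; test concentration not given here.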 The settings on record: E. coli DRC39 acrAB, higher = more signal, called active from +8 up or from −8 down.
Assay [8] can be described thus: growth of efflux-deficient E. coli DRC39 – strain DRC39, OD650, 48 h, E. coli filamentation inducers, primary screen (AID 1179).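 Note: screen aims at cell division blockers that make cells filament.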 The note with it: E. coli DRC39 delta-acrAB growth, higher = more signal, called active from +8 up or from −8 down.
Assay [9] in a line: viability profiling in RPMI8226 myeloma cells – cell-based, resazurin fluorescence, basal, 24 h, PK04 Diversity Set, profiling panel (AID 1180).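 Note: RPMI8826 multiple myeloma cell line at 5000 cells per well; test concentration not given here.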 The note with it: higher = more signal.
In assay [10] the target is E3 ubiquitin-protein ligase XIAP (Homo sapiens) (UniProt P98170). In words: small molecules binding XIAP protein – biophysical, small-molecule microarray, fluorescence 635 nm, primary screen (AID 1181).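 Note: score merges 667 nm emission and signal to noise over triplicate slides.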 The note with it: higher = more signal.

Structures are written as SMILES. Calls of active or inactive are those of the source. Unless noted, the rule behind the calls is not given here.

Sequence of Dihydroorotate dehydrogenase (quinone), mitochondrial (Plasmodium falciparum (isolate 3D7)) (Q08210 whole entry, looked up): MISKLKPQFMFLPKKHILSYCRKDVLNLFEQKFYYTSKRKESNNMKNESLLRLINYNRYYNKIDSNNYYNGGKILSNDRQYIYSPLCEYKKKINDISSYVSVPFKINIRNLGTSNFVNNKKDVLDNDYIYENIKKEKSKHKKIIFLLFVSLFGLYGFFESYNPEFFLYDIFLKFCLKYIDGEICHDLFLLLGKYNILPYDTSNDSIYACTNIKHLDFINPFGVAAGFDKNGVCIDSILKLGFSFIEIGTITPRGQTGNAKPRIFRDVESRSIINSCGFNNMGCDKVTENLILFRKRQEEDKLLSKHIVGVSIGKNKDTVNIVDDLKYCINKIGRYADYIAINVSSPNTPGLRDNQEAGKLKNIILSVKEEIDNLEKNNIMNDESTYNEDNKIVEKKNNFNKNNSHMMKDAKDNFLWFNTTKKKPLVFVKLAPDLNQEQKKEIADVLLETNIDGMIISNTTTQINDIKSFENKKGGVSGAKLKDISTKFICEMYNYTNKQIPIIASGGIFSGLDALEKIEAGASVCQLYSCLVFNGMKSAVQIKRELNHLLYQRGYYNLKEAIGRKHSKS
Sequence of E3 ubiquitin-protein ligase XIAP (Homo sapiens) (P98170 whole entry, looked up): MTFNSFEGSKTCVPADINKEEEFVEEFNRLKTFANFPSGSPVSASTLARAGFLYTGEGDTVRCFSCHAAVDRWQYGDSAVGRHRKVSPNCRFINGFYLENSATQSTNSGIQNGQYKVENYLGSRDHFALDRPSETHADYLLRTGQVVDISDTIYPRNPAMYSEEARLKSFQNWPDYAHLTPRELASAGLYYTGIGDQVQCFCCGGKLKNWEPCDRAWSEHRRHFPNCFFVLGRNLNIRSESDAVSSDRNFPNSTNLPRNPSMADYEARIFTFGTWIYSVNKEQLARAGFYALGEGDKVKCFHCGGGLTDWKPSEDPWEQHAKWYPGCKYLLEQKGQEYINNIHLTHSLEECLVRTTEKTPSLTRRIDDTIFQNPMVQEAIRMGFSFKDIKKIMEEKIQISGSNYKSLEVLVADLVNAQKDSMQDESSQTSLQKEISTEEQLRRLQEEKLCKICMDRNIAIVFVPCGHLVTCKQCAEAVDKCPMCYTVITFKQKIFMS

For the compound `C=CCC(OC(C)=O)[C@@H]1[C@@H](N(Cc2cc3ccccc3o2)C(=O)c2ccc(-c3ccccc3)cc2)c2cc(OCCCO)ccc2N1C(=O)c1ccc2ccccc2c1` (stereo not given in full), the z-score in assay [1] was -0.98; in assay [2], 1.9 (inactive); in [3], 0.198 (inactive); in assay [5], 0.857 (inactive); in assay [6], 0.454 (inactive); in assay [7], -0.413 (inactive). Further, the z-score is -0.787 (inactive) in assay [8] and -0.158 in assay [9]. For the same compound, the composite z-score was 0.396 (inactive) in assay [4] and -0.135 in [10].
As for `COCCCNC(=O)[C@@]1(Cc2ccccc2N=[N+]=[N-])COC(c2ccc(OCCCO)cc2)=N1`, the z-score is 0.677 in [1]; -1.68 (inactive) in assay [2]; -0.583 (inactive) in assay [3]; -0.76 (inactive) in assay [5]; 0.483 (inactive) in [6]; 0.349 (inactive) in [7]. Besides, the z-score in assay [8] is 0.746 (inactive); in assay [9] it was 0.895. Also, the composite z-score in assay [4] was 0.962 (inactive); in assay [10], 0.0049.
In the case of `COC(=O)[C@@]1(Cc2ccc(OC)cc2)[C@H]2c3cc(C(=O)N(C)C)n(C[C@H](O)CO)c3C[C@H]2CN1C(=O)c1ccccc1`, the z-score in assay [1] is -1.17; in assay [2], 1.02 (inactive); in assay [3], -2.31 (inactive); in assay [5], 2.01 (inactive); in [6], 0.166 (inactive); in [7], -1.46 (inactive). In addition, the z-score in assay [8] is -1.11 (inactive); in [9], -1.95. The composite z-score in assay [4] was -0.791 (inactive); in [10] it was 0.441.
For the compound `C=C(/C(=C/C[C@@H](OC(C)=O)c1cccc(OCCO)c1)c1cc(C(=O)OC)ccc1OC)C(C)C`, the z-score was 1.47 in assay [1]; -0.0321 (inactive) in assay [2]; 0.172 (inactive) in assay [3]; -0.153 (inactive) in assay [5]; 0.258 (inactive) in assay [6]; 0.233 (inactive) in assay [7]. For the same compound, the z-score in assay [8] was 0.547 (inactive); in assay [9], 0.883. In addition, the composite z-score in assay [4] was -1.4 (inactive); in assay [10], -0.0622.
`O=c1n(-c2ccccc2)c(=O)n2n1CC(COc1ccccc1)=C([C@H](O)CCc1ccccc1)[C@@H]2CO`: the z-score in [1] is -0.633; in assay [2], -2.28 (inactive); in assay [3], -0.83 (inactive); in [5], -0.0126 (inactive); in assay [6], -3.02 (inactive); in assay [7] it was 1.24 (inactive). The z-score in assay [8] was 0.395 (inactive); in [9], -0.0454. Also, the composite z-score in assay [4] is -1.09 (inactive); in assay [10], -0.472.
Consider `CN(C)CCCCNC(=O)[C@@H]1C[C@@H]2C(=O)N[C@@H](Cc3ccccc3)C(=O)N2[C@@H]1c1cccc(OCCO)c1`, for which the z-score in assay [1] was 0.225; in assay [2] it was -0.957 (inactive); in assay [3] it was 0.977 (inactive); in assay [5], 0.215 (inactive); in assay [6], -3.29 (inactive); in assay [7] it was 2.51 (inactive). Besides, the z-score was 2.13 (inactive) in assay [8] and 0.588 in [9]. Further, the values for the composite z-score in assay [4] and in assay [10] were -2.56 (inactive) and 0.109, respectively.
Turning to `C[N+](C)(C)CCCCCCNC(=O)[C@H]1C[C@H]2C(=O)N[C@@H](Cc3ccccc3)C(=O)N2[C@H]1c1ccc(O)cc1`, the z-score is -0.324 in assay [1]; 0.119 (inactive) in [2]; 0.13 (inactive) in [3]; -0.546 (inactive) in assay [5]; -0.0281 (inactive) in [6]; 0.962 (inactive) in assay [7]. Moreover, the z-score is 1.3 (inactive) in assay [8] and 0.201 in assay [9]. The composite z-score in assay [4] is -0.673 (inactive); in [10] it was -0.162.
`C=CCC(OC(C)=O)[C@@H]1[C@@H](N(Cc2ccc(-c3cccc(C(F)(F)F)c3)o2)C(=O)c2ccc(C)cc2)c2cc(OCCCO)ccc2N1C(=O)c1ccc2ccccc2c1` (stereo not given in full): the z-score was 0.472 in assay [1]; 0.656 (inactive) in assay [2]; 0.845 (inactive) in [3]; -0.124 (inactive) in [5]; 0.544 (inactive) in assay [6]; -0.0973 (inactive) in assay [7]. Besides, the z-score was 0.759 (inactive) in [8] and 1.37 in [9]. Besides, the values for the composite z-score in [4] and in assay [10] were -0.689 (inactive) and -0.0878, respectively.
As to `COC(=O)c1c(CC[C@@H](CO)NC(=O)N2CCC[C@H]2Cn2cc(Cc3ccccc3)nn2)oc(C(C)=O)c1C(=O)OC`, the z-score was 0.448 in [1]; -1.36 (inactive) in assay [2]; -0.362 (inactive) in assay [3]; -1.27 (inactive) in assay [5]; -0.245 (inactive) in assay [6]; 0.745 (inactive) in assay [7]. Moreover, the z-score was 0.312 (inactive) in [8] and -0.394 in [9]. Moreover, the composite z-score in assay [4] is -0.378 (inactive); in assay [10], 0.
Turning to `CN(C)CCCNC(=O)[C@@]1(c2ccc([N+](=O)[O-])cc2)CC(=O)N(CC23CC4CC(CC(C4)C2)C3)[C@@H]1c1ccc(CO)cc1I`, the z-score was -6.51 in assay [1]; -16.9 (active) in [2]; -9.05 (active) in assay [3]; 0.277 (inactive) in [5]; -20.9 (active) in assay [6]; -1.46 (inactive) in [7]. The z-score in assay [8] was -2.96 (inactive); in [9], -6.63. The composite z-score in assay [4] is -0.173 (inactive); in [10] it was -0.0541.
In the case of `[N-]=[N+]=NCc1ccccc1[C@H]1OC(c2ccc(OCCCO)cc2)=N[C@@]1(CCS(=O)(=O)c1ccccc1)C(=O)N1CCCCC1`, the z-score is -0.0145 in assay [1]; 0.285 (inactive) in assay [2]; -1.55 (inactive) in [3]; 0.659 (inactive) in assay [5]; 1.77 (inactive) in assay [6]; -0.132 (inactive) in assay [7]. The results for the z-score in [8] and in assay [9] were -0.846 (inactive) and -0.661, respectively. Besides, the figures for the composite z-score in [4] and in [10] were 0.716 (inactive) and 0.0593, respectively.
Turning to `COCCOC(=O)N1C(=O)[C@@]2(c3ccccc31)[C@H](C(=O)N1CCN(c3ncccn3)CC1)[C@H]1C(=O)O[C@H](c3ccccc3)[C@H](c3ccccc3)N1[C@@H]2c1ccc(O)cc1`, the z-score was -0.0067 in assay [1]; 0.056 (inactive) in assay [2]; 0.439 (inactive) in assay [3]; 1.81 (inactive) in assay [5]; 0.953 (inactive) in [6]; -0.612 (inactive) in assay [7]. In addition, the results for the z-score in assay [8] and in assay [9] were 0.075 (inactive) and 0.434, respectively. Also, the figures for the composite z-score in [4] and in assay [10] were -0.437 (inactive) and -0.222, respectively.
`CCCNC(=O)[C@@]1(c2ccc([N+](=O)[O-])cc2)CC(=O)N(C2CCCCC2)[C@@H]1c1ccc(CO)cc1`: the z-score in assay [1] is -0.347; in [2] it was 0.262 (inactive); in assay [3], 0.411 (inactive); in [5], 0.304 (inactive); in [6] it was 1.83 (inactive); in [7], 0.117 (inactive). Further, the z-score is -0.194 (inactive) in [8] and 0.543 in assay [9]. In addition, the composite z-score in [4] is 0.666 (inactive); in assay [10] it was -0.173.
